# Laboratory results published in the supplement of paper PMC8728848.
# This is one part of a sample in which the strongest signals are shown more often than they occur.
# Experiments:
# Test in all cases: glycan array binding signal (z-score within array); higher = stronger binding
# Conditions in all cases: glycan notation: IUPAC condensed, linker removed; mutation: R343I
# Fuc(a1-2)Gal(b1-4)Glc6S = target: Fuc(a1-2)Gal(b1-4)Glc6S
# In short: (§1)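 Glycan array data came from 3228 arrays in the Consortium for Functional Glycomics database, and only arrays with an available protein sequence were kept. Glycan names were put into IUPAC-condensed notation, and columns mapping to the same glycan were averaged. The binding signal is a within-array Z-score, averaged across arrays of one protein sequence run at different concentrations or buffers and across linkers. A negative Z-score can be read as non-binding.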
# Fuc(a1-2)[Gal(a1-3)]Gal = target: Fuc(a1-2)[Gal(a1-3)]Gal
# In short: as §1
# [1] = target: Fuc(a1-2)[Gal(a1-3)]Gal(b1-3)GlcNAc
# In short: as §1
# [2] = target: Fuc(a1-2)[GalNAc(a1-4)]Gal(b1-4)GlcNAc
# In short: as §1
# Fuc(a1-3)GlcNAc = target: Fuc(a1-3)GlcNAc
# In short: as §1
# [3] = target: Fuc(a1-3)[Gal(b1-4)]GlcNAc(b1-2)Man(a1-3)[Fuc(a1-3)[Gal(b1-4)]GlcNAc(b1-2)Man(a1-6)]Man(b1-4)GlcNAc(b1-4)GlcNAc
# In short: as §1
# [4] = target: Fuc(a1-3)[Gal(b1-4)]GlcNAc(b1-2)Man(a1-6)[Gal(b1-4)GlcNAc(b1-2)Man(a1-3)]Man(b1-4)GlcNAc(b1-4)GlcNAc
# In short: as §1
# Gal(a1-2)Gal = target: Gal(a1-2)Gal
# In short: as §1
# Gal(a1-3)GalNAc = target: Gal(a1-3)GalNAc
# In short: as §1
# Gal(a1-4)GlcNAc = target: Gal(a1-4)GlcNAc
# In short: as §1
# [5] = target: Gal(b1-3)[GlcNAc(b1-6)]GalNAc
# In short: as §1
# [6] = target: Gal(b1-3)[Neu5Ac(b2-6)]GalNAc
# In short: as §1
# [7] = target: Gal(b1-4)GalNAc(a1-3)[Fuc(a1-2)]Gal(b1-4)GlcNAc
# In short: as §1
# [8] = target: Gal(b1-4)GlcNAc(b1-6)GalNAc
# In short: as §1
# [9] = target: GlcNAc(b1-2)Man(a1-3)[GlcNAc(b1-2)Man(a1-6)]Man(b1-4)GlcNAc(b1-4)GlcNAc
# In short: as §1
# GlcNAc(b1-3)Man = target: GlcNAc(b1-3)Man
# In short: as §1
# [10] = target: GlcNAc(b1-4)[GlcNAc(b1-6)]GalNAc
# In short: as §1
# [11] = target: Man(a1-2)Man(a1-2)Man(a1-3)Man
# In short: as §1
# [12] = target: Man(a1-2)Man(a1-3)[Man(a1-2)Man(a1-6)]Man(a1-6)[Man(a1-2)Man(a1-2)Man(a1-3)]Man
# In short: as §1
# [13] = target: Man(a1-2)Man(a1-3)[Man(a1-6)]Man(a1-6)[Man(a1-2)Man(a1-3)]Man(b1-4)GlcNAc(b1-4)GlcNAc
# In short: as §1
# [14] = target: Man(a1-2)Man(a1-6)[Man(a1-3)]Man(a1-6)[Man(a1-2)Man(a1-2)Man(a1-3)]Man
# In short: as §1
# Man(a1-3)[Man(a1-6)]Man = target: Man(a1-3)[Man(a1-6)]Man
# In short: as §1
# Man(a1-6)Man = target: Man(a1-6)Man
# In short: as §1
# [15] = target: Neu5Ac(a2-3)Gal(b1-3)GlcNAc(b1-3)Gal(b1-3)GlcNAc
# In short: as §1
# [16] = target: Neu5Ac(a2-3)Gal(b1-3)GlcNAc6S
# In short: as §1
# [17] = target: Neu5Ac(a2-3)Gal(b1-4)GlcNAc(b1-3)Gal(b1-4)GlcNAc
# In short: as §1
# [18] = target: Neu5Ac(a2-3)Gal(b1-4)GlcNAc(b1-6)[Neu5Ac(a2-3)Gal(b1-3)]GalNAc
# In short: as §1
# Neu5Ac(a2-6)GalNAc = target: Neu5Ac(a2-6)GalNAc
# In short: as §1
# [19] = target: Neu5Ac(a2-8)Neu5Ac(a2-3)Gal(b1-4)Glc
# In short: as §1
binder,measurement,setting,value
Surfactant Protein D (Human); Neck + Carbohydrate Recognition Domain (NCRD) (Homo sapiens) (protein) MLLFLLSALVLLTQPLGYLEAEMKTYSHRTMPSACTLVMCSSVESGLPGRDRDGREGPRGEKGDPGLPGAAGQAGMPGQAGPVGPKGDNGSVGEPGPKGDTGPSGPPGPPGVPGPAGREGALGKQGNIGPQGKPGPKGEAGPKGEVGAPGMQGSAGARGLAGPKGERGVPGERGVPGNTGAAGSAGAMGPQGSPGARGPPGLKGDKGIPGDKGAKGESGLPDVASLRQQVEALQGQVQHLQAAFSQYKKVELFPNGQSVGEKIFKTAQFVKPFTEAQLLCTQAGGQLASPRSAAENAALQQLVVAKNEAAFLSMTDSKTEGKFTYPTGESLVYSNWAPGEPNDDGGSEDCVEIFTNGKWNDIACGEKRLVVCEF,glycan array binding signal (z-score),Fuc(a1-2)Gal(b1-4)Glc6S,-0.274
same,glycan array binding signal (z-score),Fuc(a1-2)[Gal(a1-3)]Gal,-0.265
same,glycan array binding signal (z-score),[1],-0.272
same,glycan array binding signal (z-score),[2],-0.266
same,glycan array binding signal (z-score),Fuc(a1-3)GlcNAc,5.51
same,glycan array binding signal (z-score),[3],-0.264
same,glycan array binding signal (z-score),[4],-0.272
same,glycan array binding signal (z-score),Gal(a1-2)Gal,-0.275
same,glycan array binding signal (z-score),Gal(a1-3)GalNAc,-0.268
same,glycan array binding signal (z-score),Gal(a1-4)GlcNAc,-0.27
same,glycan array binding signal (z-score),[5],-0.274
same,glycan array binding signal (z-score),[6],-0.276
same,glycan array binding signal (z-score),[7],-0.263
same,glycan array binding signal (z-score),[8],-0.275
same,glycan array binding signal (z-score),[9],5.45
same,glycan array binding signal (z-score),GlcNAc(b1-3)Man,-0.076
same,glycan array binding signal (z-score),[10],-0.05
same,glycan array binding signal (z-score),[11],4.64
same,glycan array binding signal (z-score),[12],4.37
same,glycan array binding signal (z-score),[13],4.08
same,glycan array binding signal (z-score),[14],4.33
same,glycan array binding signal (z-score),Man(a1-3)[Man(a1-6)]Man,0.263
same,glycan array binding signal (z-score),Man(a1-6)Man,-0.261
same,glycan array binding signal (z-score),[15],-0.268
same,glycan array binding signal (z-score),[16],-0.275
same,glycan array binding signal (z-score),[17],-0.278
same,glycan array binding signal (z-score),[18],-0.275
same,glycan array binding signal (z-score),Neu5Ac(a2-6)GalNAc,-0.269
same,glycan array binding signal (z-score),[19],-0.267
